In publication PMC4081100, “A DNA-binding-site landscape and regulatory network analysis for NAC transcription factors in Arabidopsis thaliana” one finds binding signal data, which are given here for 11 sequences.

What all share (assay): universal protein binding microarray (PBM); transcription factors of Arabidopsis thaliana; high values mean tight binding
Assay [1] has as its target T1, GST-ANAC092(1-176) (Arabidopsis thaliana, UniProt Q9FKA0 1-176).
T1 sequence: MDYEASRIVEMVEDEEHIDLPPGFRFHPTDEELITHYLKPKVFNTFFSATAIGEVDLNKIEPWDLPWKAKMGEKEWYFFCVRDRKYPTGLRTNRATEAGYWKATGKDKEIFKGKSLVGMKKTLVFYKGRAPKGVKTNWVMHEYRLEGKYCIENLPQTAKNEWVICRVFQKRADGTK
As to conditions: protein: recombinant; tags: GST; chain copies: 2; dsDNA, one strand shown. The method in brief:
(§1)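 Protein amounts were determined by A280 or anti-GST western blot after glutathione–Sepharose 4B purification of GST-tagged proteins induced in cells, with zinc acetate included for zinc-finger proteins. Duplicate runs at 200 to 500 nM final were done on custom all-10-mer Agilent 4 × 180K arrays made double-stranded by primer extension. The normalised enrichment score (E-score) over gapped and ungapped 8-mers is the measure of binding.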

In assay [2] the target is GST-NTL6(1-168) (Arabidopsis thaliana, UniProt Q9SCK6 1-168). The note with it: protein: recombinant; tags: GST; chain copies: 2; dsDNA, one strand shown. The method in brief: as §1
Chain of GST-NTL6(1-168) (Q9SCK6 1-168): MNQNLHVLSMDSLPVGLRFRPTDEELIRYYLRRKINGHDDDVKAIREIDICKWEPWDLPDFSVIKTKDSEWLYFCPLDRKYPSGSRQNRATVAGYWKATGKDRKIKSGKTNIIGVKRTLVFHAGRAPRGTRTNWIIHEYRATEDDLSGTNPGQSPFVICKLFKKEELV
For assay [3], the target named is T2, GST-ANAC019 NAC domain (Arabidopsis thaliana, UniProt Q9C932 14-162).
T2 sequence: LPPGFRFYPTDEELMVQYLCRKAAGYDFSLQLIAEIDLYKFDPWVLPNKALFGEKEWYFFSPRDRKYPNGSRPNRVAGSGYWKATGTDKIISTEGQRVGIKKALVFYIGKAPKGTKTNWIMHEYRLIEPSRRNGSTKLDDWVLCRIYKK
The note with it: protein: recombinant; tags: GST; chain copies: 2; dsDNA, one strand shown. In short, it runs like this:
as §1

The target in assay [4] is T3, GST-ANAC055(1-171) (Arabidopsis thaliana, UniProt Q9LDY8 1-171).
T3 sequence: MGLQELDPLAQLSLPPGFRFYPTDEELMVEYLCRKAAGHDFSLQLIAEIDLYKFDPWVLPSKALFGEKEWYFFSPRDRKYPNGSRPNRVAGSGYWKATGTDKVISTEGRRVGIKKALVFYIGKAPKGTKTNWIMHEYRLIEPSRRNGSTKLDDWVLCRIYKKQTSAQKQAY
The note with it: protein: recombinant; tags: GST; chain copies: 2; dsDNA, one strand shown. The method in brief:
as §1

For assay [5], the target named is T4, GST-ATAF1 NAC domain (Arabidopsis thaliana, UniProt Q39013 7-158).
T4 sequence: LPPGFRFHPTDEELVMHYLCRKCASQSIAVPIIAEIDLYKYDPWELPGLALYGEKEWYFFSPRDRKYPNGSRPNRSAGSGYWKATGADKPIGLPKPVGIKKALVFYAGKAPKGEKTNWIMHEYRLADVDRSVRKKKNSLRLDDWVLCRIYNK
The note with it: protein: recombinant; tags: GST; chain copies: 2; dsDNA, one strand shown. In short, it runs like this: as §1

The target of assay [6] is T5, GST-ANAC092(1-285) full length (Arabidopsis thaliana, UniProt Q9FKA0 1-285).
T5 sequence: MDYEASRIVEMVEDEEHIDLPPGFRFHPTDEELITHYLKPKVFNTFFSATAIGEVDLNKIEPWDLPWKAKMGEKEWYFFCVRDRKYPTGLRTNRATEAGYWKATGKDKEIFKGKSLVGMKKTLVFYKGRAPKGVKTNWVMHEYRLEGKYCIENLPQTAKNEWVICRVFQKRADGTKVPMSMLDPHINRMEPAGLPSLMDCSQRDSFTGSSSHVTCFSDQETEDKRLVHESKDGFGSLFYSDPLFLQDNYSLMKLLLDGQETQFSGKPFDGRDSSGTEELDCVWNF
The note with it: protein: recombinant; tags: GST; chain copies: 2; dsDNA, one strand shown. The method in brief: as §1

Assay [7] deals with T6, GST-NAP(1-166) (Arabidopsis thaliana, UniProt O49255 1-166).
T6 sequence: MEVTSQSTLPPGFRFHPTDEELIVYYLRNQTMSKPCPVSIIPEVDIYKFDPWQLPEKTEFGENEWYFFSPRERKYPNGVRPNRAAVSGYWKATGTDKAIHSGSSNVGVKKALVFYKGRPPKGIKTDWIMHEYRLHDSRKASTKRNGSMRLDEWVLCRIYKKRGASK
As to conditions: protein: recombinant; tags: GST; chain copies: 2; dsDNA, one strand shown. In short, it runs like this: as §1

Assay [8] deals with T7, GST-NST2(1-184) (Arabidopsis thaliana, UniProt Q9M274 1-184).
T7 sequence: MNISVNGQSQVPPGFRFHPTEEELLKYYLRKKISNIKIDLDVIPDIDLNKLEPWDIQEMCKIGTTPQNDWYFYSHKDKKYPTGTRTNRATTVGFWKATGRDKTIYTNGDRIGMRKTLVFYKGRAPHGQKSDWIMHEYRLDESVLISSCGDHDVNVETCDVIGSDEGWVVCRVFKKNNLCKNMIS
The note with it: protein: recombinant; tags: GST; chain copies: 2; dsDNA, one strand shown. In short, it runs like this: as §1

For assay [9], the target named is T8, GST-NTL8 NAC domain (Arabidopsis thaliana, UniProt Q9XIN7 14-156).
T8 sequence: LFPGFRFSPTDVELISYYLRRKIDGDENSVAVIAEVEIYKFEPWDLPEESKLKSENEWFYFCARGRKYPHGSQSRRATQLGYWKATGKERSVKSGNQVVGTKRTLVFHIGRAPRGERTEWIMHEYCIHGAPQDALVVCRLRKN
As to conditions: protein: recombinant; tags: GST; chain copies: 2; dsDNA, one strand shown. In short, it runs like this:
as §1

In assay [10] the target is T9, GST-SND1(1-203) (Arabidopsis thaliana, UniProt Q9LPI7 1-203).
T9 sequence: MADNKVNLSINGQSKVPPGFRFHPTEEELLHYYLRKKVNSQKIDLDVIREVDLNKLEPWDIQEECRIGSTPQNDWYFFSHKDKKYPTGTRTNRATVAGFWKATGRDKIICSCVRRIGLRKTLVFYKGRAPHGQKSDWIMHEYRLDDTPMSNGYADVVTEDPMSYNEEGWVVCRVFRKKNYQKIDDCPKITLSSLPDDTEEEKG
The note with it: protein: recombinant; tags: GST; chain copies: 2; dsDNA, one strand shown. The method in brief: as §1

Assay [11] deals with T10, GST-VND7 NAC domain (Arabidopsis thaliana, UniProt Q9C8W9 9-158).
T10 sequence: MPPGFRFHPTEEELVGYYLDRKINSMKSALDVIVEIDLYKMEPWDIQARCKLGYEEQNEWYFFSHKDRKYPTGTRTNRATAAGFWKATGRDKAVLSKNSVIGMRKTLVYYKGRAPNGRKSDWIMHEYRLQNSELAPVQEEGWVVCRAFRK
The note with it: protein: recombinant; tags: GST; chain copies: 2; dsDNA, one strand shown. The method in brief:
as §1

The target of assay [12] is GST-WRKY1(266-371) (Arabidopsis thaliana, UniProt Q9SI37 266-371). As to conditions: protein: recombinant; tags: GST; dsDNA, one strand shown. In short, it runs like this: as §1
Chain of GST-WRKY1(266-371) (Q9SI37 266-371): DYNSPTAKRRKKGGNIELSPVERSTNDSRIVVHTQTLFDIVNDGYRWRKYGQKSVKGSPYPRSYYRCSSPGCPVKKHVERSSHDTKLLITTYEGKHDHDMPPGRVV

Turning to CCCCGCCC, the binding signal in assay [1] is 0.325 E-score; in [2], 0.319 E-score; in assay [3], 0.329 E-score; in assay [4], 0.178 E-score; in assay [5] it was 0.262 E-score; in [6], 0.343 E-score. The binding signal in [7] was determined as 0.0894 E-score; in assay [8], 0.297 E-score; in assay [9], 0.372 E-score; in assay [10], 0.378 E-score; in [11], 0.273 E-score.

For CGTAGACC, the results for the binding signal in [10] and in assay [12] were 0.0522 E-score and 0.434 E-score, respectively.

Turning to CGAAGCAA, the binding signal in assay [1] stood at 0.243 E-score; in assay [2], 0.325 E-score; in [6] it was 0.271 E-score; in [8], 0.208 E-score; in [9] it was 0.339 E-score; in assay [10] it was 0.427 E-score. For the same sequence, the binding signal in [11] came to 0.169 E-score.

As to CTTGACCC, the binding signal came out at 0.0908 E-score in assay [9], 0.0887 E-score in assay [10] and 0.477 E-score in [12].

AAGTCAAG: the binding signal in assay [2] is 0.113 E-score; in assay [5], 0.0757 E-score; in assay [6] it was 0.14 E-score; in assay [8], 0.0657 E-score; in assay [10] it was 0.0903 E-score; in assay [12] it was 0.479 E-score.

With CGTCAAAG, the binding signal is 0.0844 E-score in assay [1]; 0.0986 E-score in assay [3]; 0.149 E-score in assay [6]; 0.102 E-score in [8]; 0.199 E-score in assay [10]; 0.427 E-score in [12].

Take CTTAAGGA: the binding signal in [2] was determined as 0.401 E-score; in assay [8] it was 0.0872 E-score; in assay [9], 0.179 E-score; in assay [10] it was 0.265 E-score; in assay [12], 0.07 E-score.

Regarding GTCAAAGA, the binding signal in assay [4] turned out to be 0.078 E-score; in assay [6], 0.0725 E-score; in assay [8] it was 0.053 E-score; in assay [10], 0.167 E-score; in [12], 0.469 E-score.

As to TAAAGTCA, the binding signal in assay [5] stood at 0.0969 E-score; in assay [6], 0.0547 E-score; in assay [10], 0.0751 E-score; in [12], 0.465 E-score.

Turning to CCTTTGAC, the binding signal in assay [9] amounted to 0.0589 E-score; in assay [10], 0.101 E-score; in assay [12], 0.475 E-score.

Take GCTTTCCC: the binding signal in [1] was found to be 0.124 E-score; in assay [2] it was 0.142 E-score; in [3] it was 0.0714 E-score; in assay [6], 0.117 E-score; in [9] it was 0.423 E-score; in [10], 0.0912 E-score.
